Values without a mark were called inactive. Inconclusive results are not listed. Where a call stands in place of a potency, no number is given. Calls of active or inactive are those of the source. Unless noted, calls come from the whole dose curve.
Columns and labels:
[1] = Nuclear factor erythroid 2-related factor 2/antioxidant responsive element (Nrf2/ARE) small molecule agonists: qHTS cell viability counter screen in human keratinocytes (AID 1919968; active = well fitted curve in the direction sought with a large enough effect in the repeat runs; an effect the other way counts as inactive or inconclusive; note: nearly all actives have a fitted effect of over 55% in size)
How it was run: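 KeratinoSens cells (HaCaT keratinocytes stably carrying an ARE-luciferase reporter) were seeded at 1,500 cells/well and rested 5 h at 37 C/5% CO2. They were then exposed to compounds in DMSO for 23 h. Viability was read by CellTiter-Fluor fluorescence after 1 h.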

[2] = Nuclear factor erythroid 2-related factor 2/antioxidant responsive element (Nrf2/ARE) small molecule agonists: luciferase reporter gene qHTS assay in human keratinocytes (AID 1919969); note: nearly all actives have a fitted effect of over 35% in size
[3] = molecular target: Gonadotropin-releasing hormone receptor (Homo sapiens) (UniProt P30968); assay: Human gonadotropin-releasing hormone receptor (GnRHR) small molecule agonists, calcium flux assay in GnRHR-HEK293 cells (AID 1920063); note: nearly all actives have a fitted effect of over 35% in size
How it was run: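 HEK293 cells stably expressing human GnRHR were plated 18 h at 37 °C, loaded with calcium dye 1 h at 37 °C, then given compound in agonist mode; fluorescence (Ex/Em 480/540) read kinetically for 3 min at 1 s intervals.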

[4] = molecular target: KiSS-1 receptor (Homo sapiens) (UniProt Q969F8); assay: Human kisspeptin (KISS1R) small molecule agonists, calcium flux assay in KISS1R-HEK293 cells (AID 1920064; active = well fitted curve in the direction sought with a large enough effect in the repeat runs; an effect the other way counts as inactive or inconclusive)
How it was run: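 HEK293 cells stably expressing human KISS1R were plated 18 h at 37 °C, loaded with calcium dye for 1 h at 37 °C, then given compound by pin tool. Fluorescence (Ex/Em 480/540) was read kinetically for 3 min.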

[5] = G protein-coupled receptor (GPCR) small molecule agonists, calcium flux assay: HEK293 wild type cell line counter screen (AID 1920065)
How it was run: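 Cells were plated and cultured 18 h at 37 C/5% CO2, then loaded with calcium dye for 1 h at 37 C. Compounds in DMSO were pin-transferred in agonist mode, and fluorescence (Ex/Em 480/540) was read kinetically for 3 min at 1 s intervals.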

[6] = p53 small molecule agonists, cell-based qHTS assay with human liver microsomes (AID 1963577);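 note: p53 response element beta-lactamase reporter cells with liver microsomes plus NADPH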
How it was run: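 With metabolic activation: human liver microsomes (0.5 mg/mL final) plus NADPH (0.5 mg/mL final) added alongside compounds to p53RE-bla cells; 16 h 37 C exposure; beta-lactamase read by LiveBLAzer fluorescence.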

[7] = p53 small molecule agonists, cell-based qHTS assay with rat liver microsomes (AID 1963578)
How it was run: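 Metabolic activation by rat liver microsomes and NADPH, each 0.5 mg/mL final, added right after compounds to p53RE-bla reporter cells (4,000/well, plated 5 h earlier). 16 h at 37 C, then LiveBLAzer substrate for 2 h at room temperature in the dark; fluorescence read-out.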

[8] = p53 small molecule agonists, cell-based qHTS assay with human liver microsomes: qHTS cell viability counter screen (AID 1963579); note: nearly all actives have a fitted effect of over 45% in size
How it was run: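 Metabolic activation used human liver microsomes and NADPH, both 0.5 mg/mL final, over 16 hours at 37 C on p53RE-bla cells (4,000/well). Cytotoxicity measured by CellTiter-Glo luminescence, 30 min at room temperature.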

[9] = p53 small molecule agonists, cell-based qHTS assay with rat liver microsomes: qHTS cell viability counter screen (AID 1963580); note: nearly all actives have a fitted effect of over 45% in size
How it was run: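 HCT-116 p53RE-bla, 4,000 cells/well, 5 h pre-incubation; cpd + rat liver microsomes 0.5 mg/mL + NADPH 0.5 mg/mL (final); 16 h, 37 C; CellTiter-Glo, 30 min RT; luminescence.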

[10] = p53 small molecule agonists, cell-based qHTS assay: qHTS cell viability counter screen (AID 1963581); note: nearly all actives have a fitted effect of over 45% in size
How it was run: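 p53RE-bla HCT-116 cells were exposed to compounds for 16 h at 37 C; after the beta-lactamase FRET read in the same wells, CellTiter-Glo was added and luminescence (intracellular ATP) read after 30 min at room temperature.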

[11] = p53 small molecule agonists, cell-based qHTS assay (AID 1963582; active = well fitted activation curve with a large enough effect in the signal ratio in the repeat runs, not every such curve was filed as active; the % refers to the signal ratio)
How it was run: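 p53RE-bla beta-lactamase reporter cells rested 5 h at 37 C/5% CO2, then received compounds in DMSO by pin transfer and were incubated 16 h at 37 C. LiveBLAzer B/G FRET substrate was loaded for 2 h at room temperature before fluorescence reading.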

[12] = molecular target: 5-hydroxytryptamine receptor 2A (Homo sapiens) (UniProt P28223); assay: 5-hydroxytryptamine receptor 2A (HTR2A) small molecule agonists, cell-based qHTS assay (AID 1963587); note: nearly all actives have a fitted effect of over 30% in size; note: potency is the fitted concentration of half-maximal effect
How it was run: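 Kinetic calcium-flux fluorescence (2 min, 1 sec intervals) after compound addition in agonist mode. HTR2A-CHO cells were cultured 18 h, then dye-loaded 1 h at 37 C.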

[13] = molecular target: Muscarinic acetylcholine receptor M1 (Homo sapiens) (UniProt P11229); assay: Cholinergic receptor muscarinic 1 (CHRM1) small molecule antagonists, cell-based qHTS assay (AID 1963588); note: nearly all actives have a fitted effect of over 40% in size
How it was run: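 CHRM1-CHO calcium-flux assay, antagonist mode. Cells were seeded 18 h, dye-loaded 1 h at 37 C and given compound for 5 min at RT, then acetylcholine was added at 50nM. FDSS fluorescence was read 3 min; 15 concentrations, three runs.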

[14] = molecular target: Muscarinic acetylcholine receptor M1 (Homo sapiens) (UniProt P11229); assay: Cholinergic receptor muscarinic 1 (CHRM1) small molecule agonists, cell-based qHTS assay (AID 1963589); note: nearly all actives have a fitted effect of over 35% in size
How it was run: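 CHO cells stably expressing human CHRM1, seeded 18 h at 37 C/5% CO2, dye-loaded 1 h at 37 C, then given compound in agonist mode; intracellular calcium fluorescence read kinetically at 1 s intervals. Fifteen concentrations, three independent runs.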

[15] = molecular target: Beta-2 adrenergic receptor (Homo sapiens) (UniProt P07550); assay: Adrenergic beta2 receptor (ADRB2) small molecule antagonists, cell-based qHTS assay (AID 1963592); note: series mostly up to about 92 µM; nearly all actives have a fitted effect of over 50% in size
How it was run: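 Cells (CHO, stable ADRB2 overexpression) incubated 18-20hr at 37C; compounds added from DMSO; agonist mix (1nM isoproterenol, 100uM IBMX, 25uM Ro-20-1724) added; 0.5hr RT; d2-cAMP and anti-cAMP-cryptate added; 1hr RT; 665/615 nm read.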

[16] = molecular target: D(2) dopamine receptor (Homo sapiens) (UniProt P14416); assay: Dopamine D2 receptor (DRD2) small molecule agonists, cell-based qHTS assay (AID 1963594); note: nearly all actives have a fitted effect of over 35% in size; note: potency is the fitted concentration of half-maximal effect
How it was run: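 cAMP accumulation in DRD2-HEK293 cells measured by HTRF after 1 h detection; compounds added 10 min before NKH477 (200nM […]) forskolin-analogue stimulation, 30 min at room temperature, with Ro20-1724 present at 0.1 mM final.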

[17] = cAMP Responsive Elements (CRE) small molecule agonists, cell-based qHTS assay (AID 1963590)
How it was run: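 CRE-bla HEK 293T cells in DMEM with 10% dialyzed FBS, NEAA, pyruvate and 25 mM HEPES were plated 18 h at 37 C/5% CO2, then exposed to compounds in DMSO for 3 h before LiveBLAzer B/G FRET substrate addition.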

[18] = cAMP Responsive Elements (CRE) small molecule antagonists, cell-based qHTS assay (AID 1963591; active = well fitted inhibition curve with a large enough effect in the signal ratio in the repeat runs, not every such curve was filed as active; the % refers to the signal ratio)
How it was run: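 CRE-bla HEK293T cells were plated 18 h at 37 °C/5% CO2, pinned with compound in DMSO, then stimulated with NKH477 at 0.25 uM final for 3 h. LiveBLAzer B/G FRET substrate was added and plates incubated 2 h at room temperature.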

[19] = molecular target: D(2) dopamine receptor (Homo sapiens) (UniProt P14416); assay: Dopamine D2 receptor (DRD2) small molecule antagonists, cell-based qHTS assay (AID 1963595; active = well fitted inhibition curve with a large enough effect in the signal ratio in the repeat runs, with a control signal flat; the % refers to the signal ratio)
How it was run: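 DRD2-HEK293; 0.1 mM Ro20-1724; cpd 10 min RT; NKH477 200 nM + quinpirole 12 nM, 30 min RT; HTRF cAMP (cAMP-d2/anti-cAMP cryptate), 665/620 nm ratio after 1 h.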

[20] = molecular target: Beta-2 adrenergic receptor (Homo sapiens) (UniProt P07550); assay: Adrenergic beta2 receptor (ADRB2) small molecule agonists, cell-based qHTS assay (AID 1963593);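 note: CHO cells stably overexpressing human ADRB2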
How it was run: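 CHO cells stably over-expressing ADRB2 were plated overnight at 37C, then dosed with compounds plus a stimulation mix containing 100uM IBMX and 25uM Ro-20-1724 for 0.5hr at room temperature. cAMP was measured by HTRF competition, 1hr.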

Sequence of Beta-2 adrenergic receptor (Homo sapiens) (P07550 whole entry, looked up): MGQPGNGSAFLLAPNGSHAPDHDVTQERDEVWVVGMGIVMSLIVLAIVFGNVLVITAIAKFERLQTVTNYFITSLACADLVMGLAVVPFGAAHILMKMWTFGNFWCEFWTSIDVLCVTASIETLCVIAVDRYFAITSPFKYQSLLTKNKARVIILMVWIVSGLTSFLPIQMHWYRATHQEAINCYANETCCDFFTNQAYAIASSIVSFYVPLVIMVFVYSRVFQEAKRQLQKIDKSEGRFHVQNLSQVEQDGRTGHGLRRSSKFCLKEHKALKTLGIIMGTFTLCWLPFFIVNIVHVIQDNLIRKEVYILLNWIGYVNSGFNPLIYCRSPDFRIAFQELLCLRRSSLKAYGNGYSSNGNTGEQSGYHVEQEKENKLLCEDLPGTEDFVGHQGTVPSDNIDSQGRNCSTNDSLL
Sequence of Muscarinic acetylcholine receptor M1 (Homo sapiens) (P11229 whole entry, looked up): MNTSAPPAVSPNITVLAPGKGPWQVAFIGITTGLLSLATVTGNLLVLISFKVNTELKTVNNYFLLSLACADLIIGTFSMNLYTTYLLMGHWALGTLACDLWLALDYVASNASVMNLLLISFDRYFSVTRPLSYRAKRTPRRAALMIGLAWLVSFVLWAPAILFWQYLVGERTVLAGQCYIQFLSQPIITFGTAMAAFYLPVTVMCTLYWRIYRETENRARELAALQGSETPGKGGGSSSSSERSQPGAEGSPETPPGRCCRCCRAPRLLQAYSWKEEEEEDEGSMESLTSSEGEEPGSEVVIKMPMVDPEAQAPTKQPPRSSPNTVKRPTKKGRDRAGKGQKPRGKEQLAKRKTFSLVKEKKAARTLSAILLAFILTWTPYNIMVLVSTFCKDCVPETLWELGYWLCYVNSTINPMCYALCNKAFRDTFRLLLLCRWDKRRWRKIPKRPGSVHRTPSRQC
Sequence of D(2) dopamine receptor (Homo sapiens) (P14416 whole entry, looked up): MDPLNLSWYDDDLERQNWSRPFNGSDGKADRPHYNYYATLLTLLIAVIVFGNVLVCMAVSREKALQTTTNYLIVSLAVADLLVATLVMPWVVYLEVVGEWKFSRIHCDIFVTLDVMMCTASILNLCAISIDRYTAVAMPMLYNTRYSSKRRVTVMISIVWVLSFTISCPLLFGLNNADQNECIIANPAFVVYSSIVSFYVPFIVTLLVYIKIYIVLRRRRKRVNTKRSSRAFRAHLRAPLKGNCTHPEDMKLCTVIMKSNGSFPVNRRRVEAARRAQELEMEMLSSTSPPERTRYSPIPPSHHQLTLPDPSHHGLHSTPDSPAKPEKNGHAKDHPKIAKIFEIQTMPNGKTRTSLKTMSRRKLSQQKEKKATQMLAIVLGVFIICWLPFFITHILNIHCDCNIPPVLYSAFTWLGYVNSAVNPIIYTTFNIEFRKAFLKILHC
Sequence of 5-hydroxytryptamine receptor 2A (Homo sapiens) (P28223 whole entry, looked up): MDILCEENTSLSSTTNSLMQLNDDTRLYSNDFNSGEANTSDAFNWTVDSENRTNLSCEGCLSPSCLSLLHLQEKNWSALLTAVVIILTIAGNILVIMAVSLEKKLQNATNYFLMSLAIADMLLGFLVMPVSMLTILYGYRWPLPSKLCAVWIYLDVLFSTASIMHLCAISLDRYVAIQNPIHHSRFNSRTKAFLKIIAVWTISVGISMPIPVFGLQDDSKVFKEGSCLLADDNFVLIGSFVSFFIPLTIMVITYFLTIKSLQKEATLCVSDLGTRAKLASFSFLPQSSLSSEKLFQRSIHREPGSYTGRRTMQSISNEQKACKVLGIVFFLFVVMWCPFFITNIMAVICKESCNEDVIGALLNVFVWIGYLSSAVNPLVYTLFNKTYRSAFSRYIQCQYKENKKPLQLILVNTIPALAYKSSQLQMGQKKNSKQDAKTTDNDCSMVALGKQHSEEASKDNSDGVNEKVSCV
Sequence of Gonadotropin-releasing hormone receptor (Homo sapiens) (P30968 whole entry, looked up): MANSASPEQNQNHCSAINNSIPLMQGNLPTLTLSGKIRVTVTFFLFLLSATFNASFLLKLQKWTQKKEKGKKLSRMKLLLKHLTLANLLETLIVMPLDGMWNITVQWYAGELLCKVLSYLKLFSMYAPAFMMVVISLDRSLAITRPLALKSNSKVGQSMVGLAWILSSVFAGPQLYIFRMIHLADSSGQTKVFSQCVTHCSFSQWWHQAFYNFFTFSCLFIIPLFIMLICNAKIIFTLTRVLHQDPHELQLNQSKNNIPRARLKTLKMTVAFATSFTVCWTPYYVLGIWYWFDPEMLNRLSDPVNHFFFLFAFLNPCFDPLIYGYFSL
Sequence of KiSS-1 receptor (Homo sapiens) (Q969F8 whole entry, looked up): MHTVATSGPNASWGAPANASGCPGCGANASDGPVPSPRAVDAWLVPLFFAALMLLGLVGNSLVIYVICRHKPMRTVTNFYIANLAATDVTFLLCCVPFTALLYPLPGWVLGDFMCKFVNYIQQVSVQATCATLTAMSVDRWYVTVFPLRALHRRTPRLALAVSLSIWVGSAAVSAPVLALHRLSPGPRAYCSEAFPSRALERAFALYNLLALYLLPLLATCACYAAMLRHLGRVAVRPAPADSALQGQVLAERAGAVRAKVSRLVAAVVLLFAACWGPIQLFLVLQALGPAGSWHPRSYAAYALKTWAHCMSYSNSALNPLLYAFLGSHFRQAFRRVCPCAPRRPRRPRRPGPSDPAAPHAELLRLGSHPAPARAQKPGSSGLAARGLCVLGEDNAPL

Compound | Potency [1] | Potency [2] | Potency [3] | outcome [4] | outcome [5] | Potency [6] | Potency [7] | Potency [8] | Potency [9] | Potency [10] | Potency [11] | Potency [12] | Potency [13] | Potency [14] | Potency [15] | Potency [16] | Potency [17] | Potency [18] | Potency [19] | Potency [20]
CC1(C)CCC(C)(C)c2cc(NC(=O)c3ccc(C(=O)O)cc3)ccc21 | inactive | inactive | inactive | inactive | inactive | inactive | inactive | inactive | inactive | inactive | inactive | inactive | inactive | inactive | inactive | 1060 nM (active) |  |  |  | 
COc1cccc([C@H](O)C2CCN(CCc3ccc(F)cc3)CC2)c1OC | inactive | inactive | inactive | inactive | inactive | inactive | inactive | inactive | inactive | inactive | inactive |  | inactive | inactive | inactive | inactive | inactive | inactive | inactive | 
CNC(=O)CN(CCN(CCN(CC(=O)[O-])CC(=O)NC)CC(=O)[O-])CC(=O)[O-].O.[Gd+3] | inactive | inactive | inactive | inactive | inactive | inactive | inactive | inactive | inactive | inactive | inactive | inactive |  | inactive | inactive |  | inactive | inactive | inactive | 
CCCCN(CCCC)CCCOC(=O)c1ccc(N)cc1 | inactive | inactive | inactive | inactive | inactive | inactive | inactive | inactive | inactive | inactive | inactive | 3380 nM (active) | inactive | inactive |  | inactive |  | inactive | inactive | 
O=C(O)c1cccc(O)c1 | inactive | inactive | inactive | inactive | inactive | inactive | inactive | inactive | inactive | inactive | inactive |  | inactive | inactive | inactive | inactive | inactive | inactive |  | inactive
CSc1nc(NC2CC2)nc(NC(C)(C)C)n1 | inactive | inactive | inactive | inactive | inactive | inactive | inactive | inactive | inactive | inactive | inactive |  | inactive | inactive | inactive |  | inactive |  | inactive | 
CC(CN(C)C)C(C)(O)Cc1ccc(Cl)cc1 (stereo not given) | inactive | inactive | inactive | inactive | inactive | inactive | inactive | inactive | inactive | inactive | inactive |  | inactive | inactive | inactive | inactive |  | inactive | inactive | inactive

Source: PubChem BioAssay (Tox21)
